An excerpt weighted towards active compounds, which were near 7.9% of everything screened.
Lassa entry inh – blocks Lassa virus binding to or entry into cells; Lassa virus pseudotype entry inhibition, cell reporter; Potency, µM (titrated, usually from 37.9 µM), without a hit: at the highest dose activity change, negative = inhibition, actives largely listed as inhibitors; 300,000 compounds, 1.2% hits; calls by dose curve; tested in HEK293 cells; also: potency is read from the fitted curve at half-maximal effect; nearly all actives have a fitted effect of over 50% in size
HCMV antiviral – inhibitors of human cytomegalovirus. HFF cells, HCMV-luciferase reporter, 72 h; active compounds read low. activity change, negative = inhibition, % at 57.5 µM. 410,000 compounds, 4.5% hits; in the data active = activity change below about -60%; inconclusive = no clear call, values can overlap the other calls; inactive = above about -39%
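Screen run at 2 compound doses on HFFs infected with reporter HCMV, MOI 1 PFU/cell. Luciferase activity from cell lysates at 72 h post infection gave inhibition relative to buffer-only and Salinomycin wells.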
FMDV inh – antivirals against foot and mouth disease virus; FMDV antiviral cell-based qHTS; AID 1159524; Potency, µM (highest dose often 57.9 µM), inactives show at the highest dose activity change, negative = inhibition, hits mostly inhibitors; 410,000 compounds, 1.2% hits; calls by dose curve; tested in HEK293T cells; also: read-out not given here; potency is read from the fitted curve at half-maximal effect; nearly all actives have a fitted effect of over 45% in size
HCV inh – blocks hepatitis C virus | AID 651820 | 340,000 compounds, 3.4% hits | Huh7.5.1 HCVcc-Cre infection, luciferase reporter, 44 h | Potency, µM (titrated, usually from 41.8 µM), inactives show at the top dose activity change, negative = inhibition, actives largely listed as inhibitors; active = well fitted inhibition curve with a large enough effect; inconclusive = small, poorly fitted or top-dose-only effect, or another doubt; inactive = no such curve, though single readings can be large or run the other way; also: potency is read from the fitted curve at half-maximal effect
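Luciferase read-out (15 sec integration) after a 15 min room-temperature substrate step quantifies HCVcc-Cre infection. Cells, 1,000 per well, had compound added 4 h post-plating, then virus at ~0.5 moi, and were cultured 44 h.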
Marburg entry inh – Marburg virus entry inhibition; Potency, µM (top dose mostly 37.8 µM), inactives show top-dose activity change, negative = inhibition, usual class: inhibitors; Marburg virus pseudotyped entry inhibition, cell reporter; 300,000 compounds, 1.8% hits; AID 540276; calls by dose curve; tested in HEK293 cells; also: potency is read from the fitted curve at half-maximal effect
* hit, by the source's call; [ ] = remark or other dose. % is scaled to controls: 0 for no effect and ±100 for the full control effect.

Screening Nc1ccc(Cc2ccc([N+](=O)[O-])cc2)cc1 returned Lassa entry inh 11%[46.1 µM], HCMV antiviral -64*, FMDV inh -18%, HCV inh -24% and Marburg entry inh -2%[46.1 µM].
CCOc1ccc(C(=O)c2cc([N+](=O)[O-])ccc2N2CCOCC2)cc1 was read as Lassa entry inh inconclusive, HCMV antiviral -90*, FMDV inh inconclusive, HCV inh -22% and Marburg entry inh inconclusive.
`Cc1nc2ccccn2c1C(=O)N/N=C/c1ccc2c(c1)OCO2` gave Lassa entry inh inconclusive, HCMV antiviral 7, FMDV inh 7%, HCV inh -2% and Marburg entry inh -37%.
Screening CC(Sc1nc(NCc2ccccc2)nc(N(C)C)n1)C(=O)Nc1ccccc1 (stereo not given) returned Lassa entry inh inconclusive, HCMV antiviral -105*, FMDV inh 0%, HCV inh inconclusive and Marburg entry inh -29%.
CCN(CC)S(=O)(=O)c1ccc(N2CCCC2)c(NC(=O)c2nn(C)c(=O)c3ccccc23)c1 was read as HCMV antiviral -10, FMDV inh -25% and HCV inh inconclusive.
`CC(C)NC(=O)c1cc2c(Cl)nc3ccccc3c2s1` gave Lassa entry inh 1%[46.1 µM], HCMV antiviral -2, FMDV inh -27% and Marburg entry inh 21%[46.1 µM].
Cc1ccccc1NC(=S)N(Cc1ccccn1)Cc1ccccc1Cl was read as Lassa entry inh inconclusive, HCMV antiviral inconclusive, FMDV inh 28%, HCV inh -22% and Marburg entry inh inconclusive.
C[C@H](NC(=O)CSc1nnc(COc2ccccc2)o1)c1ccccc1 was read as Marburg entry inh -23%.
Screening COc1ccc2nc(C)cc(N3CCN(S(=O)(=O)c4ccccc4F)CC3)c2c1 returned HCMV antiviral -10, FMDV inh inconclusive and HCV inh 7.1µM*.
`COC(=O)C(c1ccccc1)(c1cn(-c2ccccc2)c2ccccc12)C(Nc1ccccc1)c1ccccc1` (stereo not given) gave HCMV antiviral -29.
Cc1cc(C(=O)COC(=O)CNC(=O)c2ccccc2)c(C)n1CC1CCCO1 (stereo not given) was read as Lassa entry inh 14%, HCMV antiviral -14, FMDV inh 16µM*, HCV inh 1% and Marburg entry inh -6%[46.1 µM].
Screening CN1CCN(Cc2ccc(-c3cc4ncnc(Nc5ccc(OCc6cccc(F)c6)c(Cl)c5)c4s3)o2)CC1 returned Lassa entry inh 20µM*.
`c1ccc2c(c1)cnc1ccccc12` gave Lassa entry inh 4%, HCMV antiviral -3, FMDV inh 23%, HCV inh -6% and Marburg entry inh 22%.
For COc1cccc(OC)c1C(=O)OCC(=O)N1CCC(Cc2ccccc2)CC1 the results were Lassa entry inh -6%[46.1 µM], HCMV antiviral -99*, FMDV inh -6%, HCV inh 17% and Marburg entry inh 5%[46.1 µM].
For Cc1c(C(=O)N2CCC(C(N)=O)CC2)oc2ccc(Br)cc12 the results were Lassa entry inh 2%, HCMV antiviral 25, FMDV inh 32%, HCV inh 3% and Marburg entry inh 0%[46.1 µM].
O=C(CSc1nnc(-c2cccnc2)s1)Nc1ccnc2ccccc12 was read as Lassa entry inh inconclusive, HCMV antiviral -92*, FMDV inh inconclusive, HCV inh inconclusive and Marburg entry inh inconclusive.
For OCc1cnc(SCc2ccccc2)n1Cc1ccccc1 the results were Lassa entry inh 7%[46.1 µM], HCMV antiviral -64*, FMDV inh -20%, HCV inh 8% and Marburg entry inh -6%[46.1 µM].
CSc1nc2nc3c(cc2c(=O)n1-c1ccccc1C)CCCC3 was read as Lassa entry inh inconclusive, HCMV antiviral -91*, FMDV inh inconclusive, HCV inh inconclusive and Marburg entry inh inconclusive.
For COCCN1Cc2cc(C(=O)OC)c3c(c2C1=O)c1cc(F)ccc1n3C(=O)c1ccccc1 the results were HCMV antiviral 3.
`Cc1cccc(OCC(=O)Nc2c(C(=O)N3CCN(c4ccccc4F)CC3)oc3ccccc23)c1` gave Lassa entry inh inconclusive, HCMV antiviral -15, FMDV inh 52% and Marburg entry inh 10µM*.
For CCCCCCC[C@@H](C/C=C/CCC(=O)N(C)C/C(=C/Cl)C/C(=C\C(=O)N1C[C@H](O)CC1=O)OC)OC the results were HCMV antiviral -15, FMDV inh 32µM* and HCV inh inconclusive.
`COc1ccc(Oc2nc(-c3ccncc3)nc3ccccc23)cc1` gave Lassa entry inh -11%, HCMV antiviral 18, FMDV inh inconclusive, HCV inh inconclusive and Marburg entry inh inconclusive.
For COC(=O)[C@@]1(Cc2ccc(F)cc2)[C@H]2c3cc(C(=O)N(C)C)n(CCF)c3C[C@H]2CN1C(=O)c1ccccc1 the results were HCMV antiviral -35 and FMDV inh -17%.
Screening CCOC(=O)c1cc(NC(=O)Nc2cc(C)ccn2)c(C)nc1C returned Lassa entry inh 13%, HCMV antiviral -65*, FMDV inh -6%, HCV inh -16% and Marburg entry inh -19%[46.1 µM].
COC(=O)c1ccccc1NC(=O)/C=N/O was read as HCMV antiviral -2, FMDV inh 6%, HCV inh inconclusive and Marburg entry inh 2%.
Cc1ccc(C(C#N)c2ccc(Cl)nn2)cc1 (stereo not given) was read as Lassa entry inh 12%, HCMV antiviral -39, FMDV inh 30%, HCV inh 11% and Marburg entry inh 14%[46.1 µM].
Cc1ccc(C)n1-c1ccc(-c2ccnc(N)n2)cc1 was read as Lassa entry inh inconclusive, HCMV antiviral -66*, FMDV inh inconclusive, HCV inh -9% and Marburg entry inh inconclusive.
Fc1ccc(NC(=S)Nc2cc(-c3ccccc3)[nH]n2)cc1Cl was read as Lassa entry inh inconclusive, HCMV antiviral -32, FMDV inh -13%, HCV inh inconclusive and Marburg entry inh inconclusive.
For Cc1cc(C)c(C#N)c(SCc2cn3ccccc3n2)n1 the results were Lassa entry inh 16%, HCMV antiviral -77*, FMDV inh -21%, HCV inh inconclusive and Marburg entry inh 19%.
Screening Cc1ccc(Cl)cc1NC(=O)c1cc2ccccc2cc1O returned HCMV antiviral -100*, FMDV inh inconclusive and HCV inh inconclusive.
`O=C(NCc1ccco1)C1CCN(c2nnc(-n3cccc3)s2)CC1` gave HCMV antiviral -67*, FMDV inh -3% and HCV inh -10%.
`CCCCC[C@@H]1C=C(C(=O)O)[C@H](c2ccc(CC)cc2)N1S(=O)(=O)c1ccc(C)cc1` gave HCMV antiviral -4, FMDV inh -2% and HCV inh 29%[8.37 µM].
Screening CC(=O)N(Cc1cccnc1)c1nc2ccc(F)cc2s1 returned Lassa entry inh 16%[46.1 µM], HCMV antiviral -77* and FMDV inh -8%.
`O=C(/C(=C/O)N=Nc1ccc(Cl)cc1)c1ccncc1` gave Lassa entry inh inconclusive, HCMV antiviral -6, FMDV inh 32µM*, HCV inh inconclusive and Marburg entry inh inconclusive.
